Measured values from ChEMBL document CHEMBL4513216, “Probing the Open Global Health Chemical Diversity Library for Multistage-Active Starting Points for Next-Generation Antimalarials” (ACS Infect Dis, 2020).
Hit rate of the full screen: of about 68,000 compounds, about 2,700 (4%) showed an effect of 50% or more. This excerpt belongs to a sample that is enriched for strong results.

System: Plasmodium berghei
Test: Screen against P. berghei liver stage (PbLuc), transformed with Luciferase, at 2uM
Format: functional, HepG2
Conditions: tested at 2 uM

SMILES | INHIBITION [%]
c1ccc(OCc2n[nH]c3c2CN(Cc2cccs2)C3)nc1 | 29.45
O=C(CNC(=O)C1CCCC1)NCC(O)c1ccc2ccccc2c1 (stereo unspecified) | 9.78
CN1CCC(c2n[nH]c(=O)n2-c2cccc(Cl)c2)CC1 | -8.16
COCC(=O)N1CCC(Oc2cccc(C)c2)CC1 | 58.53
CNC(=O)c1ccc(S(=O)(=O)NCCc2ccccn2)cc1 | 24.15
CCn1cnnc1CCNC(=O)c1ccc(Br)cc1F | -13.8
CN1CCCC[C@@H]2[C@H]1[C@@H](c1ccccc1)CCN2S(=O)(=O)N1CCCC1 | 49.9
CC(CN(C)C)Nc1nc(O)cc(Cc2ccccc2F)n1 (stereo unspecified) | 21
COc1ccc2[nH]c3c(c2c1)CN(c1cc(NCCO)nc(N)n1)CC3 | 13.24
CCCC(=O)N(C)c1cccc2ncccc12 | 28.14
CCN1C[C@H]2[C@@H](C1)N(c1ncc(F)cn1)CC[C@H]2OC | 12.29
CCC(C(=O)NC(C)(C)C)n1ccc2ncccc2c1=O (stereo unspecified) | 8.09
CC(=O)Nc1nc(C(=O)N2CCCC(n3nc(C)cc3C)C2)cs1 (stereo unspecified) | -45.23
COc1ccc(OC)c(C2CCN(C(=O)C3CCOCC3)C2)c1 (stereo unspecified) | 48.21
CN(C)c1ncccc1CNC(=O)N(Cc1ccccc1F)C1CC1 | -20.35
CC(=O)N1CCC(c2cnc(-c3c(C)nn(C)c3C)cn2)CC1 | 34.06
Cc1ccc(NC(=O)N(C)C)c(C(=O)OCC(=O)NC2CCCC2)c1 | 49.71
COc1ccc2c(c1)C1(CCNCC1)CC2NC1CC1 (stereo unspecified) | 0
Cn1cc(-c2ncc3c(c2C(=O)O)CCN(Cc2ccco2)C3)cn1 | 2.26
COc1cc(N2CCC3(CC2)OCC(=O)NC3C)ncn1 (stereo unspecified) | -7.03
O=S(=O)(NCC1(c2cccs2)CCOCC1)c1ccc2c(c1)OCCO2 | -12.08
CN(C)CCC1CCN(Cc2ccn(C)c(=O)c2)CC1 | 16.84

SMILES | INHIBITION [%]
CCN1CC(COC(=O)c2cc(C)nn2CC)CC1=O (stereo unspecified) | 3.46
Cc1nc(C(C)C)ncc1C(=O)N1CCc2c(nc(N(C)C)[nH]c2=O)C1 | 55.36
CN(C)CCOc1ccc(N(C)S(=O)(=O)c2cnn(C)c2)cc1 | 57.68
COCc1cc(N(C)CCC(O)c2ccccc2)n2nccc2n1 (stereo unspecified) | 45.87
CN(C(=O)Cc1ccc(NC(=O)NC2CCC2)cc1)c1ccccc1 | 43.21
Cc1cccc(N(CCC(N)=O)CC(=O)NC2CCCC2)c1 | -22.8
O=C1CC(c2ccccc2)c2c(n3ccsc3nc2=O)N1 (stereo unspecified) | 73.66
Cc1ccc(CN2CC[C@H]3CO[C@H](CN(C)C)[C@H]3C2)o1 | -5.44
COc1ccc(Br)cc1Cn1nc(C(N)=O)ccc1=O | -21.09
Cc1c(C2CCOC(C)(C)C2)nc(N)c(C#N)c1-c1ccc(O)cc1 (stereo unspecified) | -11.34
O=C1NCC2(CCN(C(=O)c3ccc4c(c3)CCCO4)CC2)O1 | 50.59
CC(=O)N1CC[C@H]2OCC[C@@]2(C(=O)NCc2cnc(C)cn2)C1 | -41.74
Cc1cccc(-c2noc(CN3CCCC(Cn4cncn4)C3)n2)c1 (stereo unspecified) | 54.85
CCc1nc(CN2CCN(C(=O)c3csnn3)CC2)cs1 | 32.64
Cc1cc(C)nc(NCCC(=O)NCCn2ccc3ccccc32)n1 | 50.94
CCn1nc(C)cc1S(=O)(=O)N1CCC2(CC(=O)NC2=O)C1 (stereo unspecified) | 5.28
Cc1ccc(NC(=O)Nc2cnc(N3CCN(C)CC3)nc2)cc1 | -4.34
CCn1ccnc1CN1CCCN(C(=O)c2cc(C)nn2CC)CC1 | 11.09
CCOc1cccc2c1OCC(C(=O)NS(=O)(=O)c1ccc(Cl)cc1)=C2 | 30.91
COc1nc2c(cc1C(=O)N1C[C@H](N)C[C@H]1C(=O)NC(C)C)CCC2 | 43.8
CN(C)Cc1nnc(C2CCN(c3ncccc3Cl)CC2)n1C1CC1 | 84.18
CC1=C(C(=O)NCCc2n[nH]c3c2CCCC3)C(C)NC(=O)N1 (stereo unspecified) | -18.23

SMILES | INHIBITION [%]
COc1ccc(OC)c(-n2nnnc2SCC2CCCCO2)c1 (stereo unspecified) | -10.78
CCN1CCN(c2ccc(CNC(=O)c3ccccc3F)cn2)CC1 | 20.41
Cc1ccccc1[C@@H]1CN(Cc2ccc(C(F)(F)F)nc2)C[C@H]1C(=O)O | 67.28
CC(C)Oc1cc(N2CCC(C(N)=O)CC2)nc(N)n1 | 54.41
O=C(c1ccncc1)N1CCC2(CC1)C(=O)Nc1ccccc12 | 49.25
CCOCc1cc(CNC2CCCc3c2cnn3CC)ccc1OC (stereo unspecified) | 57.81
COc1cccc(-c2cc(C3CCCNC3)ccn2)c1 (stereo unspecified) | 17.29
COc1ccc(CCN2CCOC(Cn3nc(C)nc3C)C2)cc1 (stereo unspecified) | 34.97
COc1ccc(CN2CCC[C@@H]3CN(C(=O)c4ccco4)C[C@@H]32)cc1 | -24.31
Cc1cc(NC(=O)C(C)N2CCN(c3nc(C)ns3)CC2)on1 (stereo unspecified) | 22.29
COC1[C@@H]2CC[C@H]1CN(c1nc(C)nc3ccsc13)C2 (stereo partly specified) | -67.34
CNS(=O)(=O)CC(=O)N1CCC(c2cc3ccccc3[nH]2)CC1 | -46.85
Cc1noc(C(C)N2CCN(CCn3ccccc3=O)CC2)n1 (stereo unspecified) | 25.78
Cc1ccc(S(=O)(=O)NCCNC(=O)c2cncnc2C)cc1 | 55.25
COC(=O)CC(c1cccnc1)c1oc(C)cc(=O)c1O (stereo unspecified) | 24.02
Cc1cccc(O[C@H]2COCCN(Cc3sc(C)nc3C)C2)n1 | 17.64
COc1cccc2c1N(Cc1noc(C3CC3)n1)CCC2 | -17.64
O=C(c1cccnc1N1CCCCC1)N1CCCC(n2ccnc2)C1 (stereo unspecified) | 3.33
COc1ccnc(N2CCN(CC(=O)N3CCOCC3)CC2)n1 | -2.9
CN(C)C(=O)CN1CCC(c2c(C(N)=O)sc3ncccc23)C1 (stereo unspecified) | -21.9
Cc1noc(C)c1-c1cc(C2CCNCC2)ccn1 | -18.04
Cc1ccc(CN2CCN(c3cncc(N(C)C)n3)CC2=O)cc1C | 27.72
